# Experimental data taken from PubChem BioAssay (Tox21).
# Results filed as inconclusive are left out. A call without a number means that no potency is given here. Values without a mark were called inactive. Calls of active or inactive are those of the source. Calls come from the whole dose curve.
# Test: p53 small molecule agonists, cell-based qHTS assay with human liver microsomes: qHTS cell viability counter screen (AID 1963579); note: nearly all actives have a fitted effect of over 45% in size
# Method in brief: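 p53RE-bla cells, 4,000/well, dosed 5 hours after plating, with human liver microsomes (0.5 mg/mL final) plus NADPH (0.5 mg/mL final), 16 hours at 37 C. Viability read as CellTiter-Glo luminescence after 30 min at room temperature.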
SMILES,Potency,"activity change, negative = cytotoxicity"
N[C@H](C(=O)O)[C@@H](O)c1ccc(O)c(O)c1,inactive,
CCCCCC(C)N (stereo not given),inactive,
CC(=O)c1ccc(Cl)c(Cl)c1Cl,inactive,
CCCCCCCCCCCCCCCCCC(=O)OCCCCCCCCCCCCCC(C)C,inactive,
O=c1c(-c2ccccc2)c1-c1ccccc1,inactive,
O=C(O)c1ccc(Cl)c(Cl)c1,inactive,
CC(=O)N(CC(O)CN(C(C)=O)c1c(I)c(C(=O)NCC(O)CO)c(I)c(C(=O)NCC(O)CO)c1I)c1c(I)c(C(=O)NCC(O)CO)c(I)c(C(=O)NCC(O)CO)c1I (stereo not given),inactive,
CC(C)C(=O)OCc1ccccc1,inactive,
CCc1ccc(CC)cc1,inactive,
O=S(O)O,,-0.784% [at 13.5 µM]
